Assay results taken from PubChem BioAssay AID624046 (National Center for Advancing Translational Sciences (NCATS), 2012).
Records with an inconclusive call do not appear. Calls of active or inactive are those of the source. Calls come from the whole dose curve; as a rule, active = well fitted inhibition curve with a large enough effect; inconclusive = small, poorly fitted or top-dose-only effect; inactive = flat fitted curve, though single readings scatter.

Biological target: Dual specificity tyrosine-phosphorylation-regulated kinase 1B (Homo sapiens) (UniProt Q9Y463)
Sequence (Q9Y463 whole entry, looked up): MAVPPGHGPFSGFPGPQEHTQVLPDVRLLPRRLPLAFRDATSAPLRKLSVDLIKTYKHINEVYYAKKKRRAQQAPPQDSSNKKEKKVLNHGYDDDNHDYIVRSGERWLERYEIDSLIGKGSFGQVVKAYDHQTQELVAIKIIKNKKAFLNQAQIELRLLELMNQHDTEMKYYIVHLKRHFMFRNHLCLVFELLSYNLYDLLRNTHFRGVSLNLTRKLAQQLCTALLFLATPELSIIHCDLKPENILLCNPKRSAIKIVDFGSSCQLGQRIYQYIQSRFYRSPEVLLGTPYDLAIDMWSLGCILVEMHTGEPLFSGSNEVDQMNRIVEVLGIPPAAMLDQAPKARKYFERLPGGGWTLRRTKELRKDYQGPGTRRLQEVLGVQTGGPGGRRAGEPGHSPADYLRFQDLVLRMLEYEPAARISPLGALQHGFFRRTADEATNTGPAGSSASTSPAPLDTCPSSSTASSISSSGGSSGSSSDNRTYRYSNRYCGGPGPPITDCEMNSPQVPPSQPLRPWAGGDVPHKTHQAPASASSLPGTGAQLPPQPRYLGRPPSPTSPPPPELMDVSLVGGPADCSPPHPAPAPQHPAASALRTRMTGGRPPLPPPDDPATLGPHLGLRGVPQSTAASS
Assay: Reaction Biology data for inhibitors of DYRK1B: Probe SAR
Details: Reaction Biology DYRK1B kinase assay, 10 uM ATP; series mostly up to 10 µM
Excerpt: Alternative splicing of pre-mRNAs plays a major role in the regulation of eukaryotic gene expression. Alternative splicing is now thought to be one of the primary reasons for the complexity of higher organisms leading to an average of three protein isoforms per gene. Aberrant splicing can lead to a number of diseases and is known to play a role in rare genetic diseases such as progeria syndrome. Hutchinson-Gilford Progeria Syndrome (HGPS) is a pediatric premature aging disease caused by a spontaneous mutation in the lamin A/C (LMNA) gene due to a single point mutation in the lamin A gene effecting 1 in 4 million people. To identify both specific splicing modulators of the lamin A gene as well as general splicing modulators, a cell-based HTS assay was developed using a minigene reporter system (AIDs, 1459 & 1487). […] This AID summarizes the characterization of lead compounds in Dyrk1b. NIH Molecular Libraries Probe Production Centers Network [MLPCN] NIH Chemical Genomics Center [NCGC] MLPCN Grant: MH084827 Assay Submitter (PI): Tom Misteli
Compound IC50s were determined at Reaction Biology (http://www.reactionbiology.com) with ten concentration points starting at 10 uM in the assay using a 3-fold dilution series. The control compound staurosporine was also tested in the 10-dose IC50 mode with the same 3-fold serial dilution, again starting at 10 uM. All kinase reactions were performed using 10 uM ATP in the assay. 100% activity was taken from kinase reactions with DMSO alone (the vehicle used for compound stock solutions).

Potency, active:
Cc1nc(CN(C)c2ncnc3ccc(-c4ccc5c(c4)OCO5)cc23)cs1 0.0164 µM
Clc1cc(Cl)cc(CNc2nccc(-c3ccc4c(c3)OCO4)n2)c1 0.0071 µM
Clc1ccc(CNc2nccc(-c3ccc4cn[nH]c4c3)n2)cc1Cl 0.599 µM
c1cc(-c2ccc3c(c2)OCO3)nc(Nc2ccc3c(c2)OCO3)n1 0.0419 µM
c1cncc(CNc2ccnc(-c3ccc4[nH]ncc4c3)n2)c1 0.178 µM
FC(F)(F)c1cccc(Nc2nccc(-c3ccc4c(c3)OCO4)n2)c1 0.0181 µM
c1nc(NCC2CCCO2)c2cc(-c3ccc4c(c3)OCO4)ccc2n1 (stereo unspecified) 0.141 µM
Clc1ccc(CNc2nccc(-c3ccc4c(c3)OCO4)n2)cc1Cl 0.0378 µM
Clc1ccc(CNc2ccnc(-c3ccc4[nH]ncc4c3)n2)cc1Cl 0.514 µM
Cc1nc(CNc2ncnc3ccc(-c4ccc5c(c4)OCO5)cc23)cs1 0.176 µM
Cc1c(-c2ccnc(NCc3ccc(Cl)cc3)n2)sc(=O)n1C 0.0516 µM
Clc1ccc(CNc2nccc(-c3ccc4[nH]ncc4c3)n2)cc1Cl 0.125 µM
FC(F)(F)c1cc(Br)cc(Nc2nccc(-c3ccc4c(c3)OCO4)n2)c1 0.137 µM
Cc1c(-c2ccnc(NCc3cccnc3)n2)sc(=O)n1C 0.0311 µM
Cc1nc(CN(C)c2ncnc3ccc(-c4ccc5[nH]ncc5c4)cc23)cs1 0.0895 µM
O=[N+]([O-])c1cc(Nc2nccc(-c3ccc4c(c3)OCO4)n2)cc(C(F)(F)F)c1 0.027 µM
c1cncc(CNc2nccc(-c3ccc4[nH]ncc4c3)n2)c1 0.0929 µM
Brc1cc(Br)cc(CNc2nccc(-c3ccc4c(c3)OCO4)n2)c1 0.0182 µM
COc1ccc(-c2ccnc(NCc3ccc(Cl)cc3)n2)cc1 0.871 µM
COc1cccc(-c2ccnc(NCc3ccc(Cl)cc3)n2)c1 6.78 µM
c1cncc(CNc2nccc(-c3ccc4c(c3)OCO4)n2)c1 0.012 µM
COc1ccc(-c2ccnc(NCc3ccc(Cl)c(Cl)c3)n2)cc1 0.411 µM
Clc1ccc(CNc2nccc(-c3ccc4c(c3)OCCO4)n2)cc1Cl 0.0548 µM
Clc1ccc(Nc2nccc(-c3ccc4c(c3)OCO4)n2)cc1 0.884 µM
Clc1cc(Cl)cc(CNc2ncncc2-c2ccc3c(c2)OCO3)c1 1.16 µM
Brc1ccc(CNc2nccc(-c3ccc4c(c3)OCO4)n2)cc1Br 0.112 µM
c1cncc(CNc2ccnc(-c3ccc4cn[nH]c4c3)n2)c1 0.829 µM

Potency, inactive:
Clc1ccc(CNc2ncncc2-c2ccc3c(c2)OCO3)cc1Cl
COc1ccc(-c2ccnc(NCc3ccc(Cl)c(Cl)c3)n2)cc1OC
c1cncc(CNc2ncncc2-c2ccc3c(c2)OCO3)c1
COc1cccc(-c2ccnc(NCc3ccc(Cl)c(Cl)c3)n2)c1
